This is part of a sample that, as a whole, favours compounds with a hit. Of some 83,000 tested, about 20% had one in any assay.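 The endpoint reported here, percent growth, reads 100 for growth as untreated, 0 for no net growth and -100 for all cells dead.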 Unmarked numbers belong to inactive results. Active and inactive are the calls of the source. Rule for the calls: active = growth percent below 10; inactive = the rest.
What was measured:
Experiment in all cases: NCI-60 one-dose screen, 48 h (100 = growth as untreated, 0 = no growth, -100 = all killed)
Conditions in all cases: 10 µM unless noted
EKVX NSCLC = test system: EKVX NSCLC
SN12C renal = test system: SN12C renal
UO-31 renal = test system: UO-31 renal
TK-10 renal = test system: TK-10 renal
ACHN renal = test system: ACHN renal
CAKI-1 renal = test system: CAKI-1 renal
CCRF-CEM leukemia = test system: CCRF-CEM leukemia
MOLT-4 leukemia = test system: MOLT-4 leukemia
SR leukemia = test system: SR leukemia
A498 renal = test system: A498 renal

| SMILES | growth (EKVX NSCLC) | growth (SN12C renal) | growth (UO-31 renal) | growth (TK-10 renal) | growth (ACHN renal) | growth (CAKI-1 renal) | growth (CCRF-CEM leukemia) | growth (MOLT-4 leukemia) | growth (SR leukemia) | growth (A498 renal) |
| --- | --- | --- | --- | --- | --- | --- | --- | --- | --- | --- |
| c1ccc2c(c1)oc1cc3sccc3nc12 | 101% | 93% | 66.6% | 135% | 99.5% | 78% | 100% | 97.7% | 96.5% |  |
| Cc1ccc(N=NC2C(=O)N(c3ccc(Cl)cc3)N(c3ccc(Cl)cc3)C2=O)cc1 | 94.1% | 96.4% | 73.1% | 132% | 95% | 92.4% | 96.3% | 100% | 120% | 88.6% |
| COC(=O)/C(=C\c1c(C)[nH]c2ccccc12)S(=O)(=O)c1ccccc1 | 61.3% | 39.7% | 23.8% | 46.8% | 49.1% | 27% |  | 15.5% | 27.2% | -3.18% (active) |
| COc1cc(/C=C2\Oc3cc(OCCCN4CCCC4)ccc3C2=O)cc(OC)c1 | 77.1% | 78.8% | 53.4% | 101% | -45.4% (active) | 58.6% | -24.4% (active) | -22.9% (active) | -49.3% (active) |  |
| CN1C(=O)N(C)C2C1NN=c1s/c(=C\c3ccc([N+](=O)[O-])cc3)c(=O)n12 (centres undefined) | 87.5% | 88.7% | 63.5% | 95.2% | 53.6% | 40.2% | 70.4% | 64.3% | 22% |  |
| NCCCNc1nc2ccccc2c2c(=O)c3cc(F)ccc3sc12 | 35.6% | 41.7% | 23% | -46.6% (active) | -66.7% (active) | 33.8% | 0.338% (active) | -35% (active) | 9.08% (active) | 20.5% |
| COc1ccc2sc3c(NCCCN)nc4ccccc4c3c(=O)c2c1 | 57.5% | 81.3% | 67.1% | 74.8% | 48.7% | 73% | 0.782% (active) | -17.3% (active) | 2.94% (active) | 49.8% |
| CC(C)Cn1c2c(c(=S)[nH]c1=O)CCC2 | 102% | 97.6% | 86% | 102% | 103% | 89.1% | 99.3% | 108% | 106% |  |
| COC(=O)c1c2c(c(C)[n+]([O-])c1C)C(=O)C(NCc1ccc(F)c(F)c1)=CC2=O | 13% | 1.1% (active) | 58.8% | 85.5% | 22.1% | 43% | 21.5% | 8.41% (active) | 20.4% |  |
| CCCSC1=NC2C(N(CC)C(=O)N2CC)N1/N=C/C=C/c1ccccc1[N+](=O)[O-] (centres undefined) | 53.6% | 40.6% | 44% | 85.1% | 41.5% | 44.1% | 16% | 18.6% | 9.32% (active) |  |
| O=C1/C=C/[C@@H](O)[C@@H]2C[C@@H](O)C[C@H]2/C=C/CCCCO1 | 20.6% | 45.3% | 8.64% (active) | 32.1% | 17.9% | 18.4% |  | 5.39% (active) | 14.4% | -25.5% (active) |
| CCCN1CCN(c2ccc3nc(-c4ccc5nc(-c6cc(OC)ccc6OC)[nH]c5c4)[nH]c3c2)CC1 | 96.7% | 99.2% | 85.7% | 118% | 106% | 106% | 3.98% (active) | 77% | -25.6% (active) |  |
| S=C1NC2(c3ccccc3)CCC(=S)N2c2ccccc21 (centres undefined) | 100% | 96.8% | 86.2% | 124% | 108% | 78.7% | 101% | 97.5% | 92.9% |  |
| COc1ccc2occ(C3=C(c4c[nH]c5ccccc45)C(=O)NC3=O)c2c1 | 49.4% | 38.4% | 40.4% | 81.5% | 70.2% | 36.6% | 51.9% | 30.2% | 29.4% |  |
| COc1ccc(/C=c2\sc3n(c2=O)NC2C(N=3)N(C)C(=O)N2C)cc1 (centres undefined) | 98.4% | 101% | 77.6% | 112% | 105% | 85% | 95.7% | 102% | 86.8% |  |
| CCCCN1CCN(c2ccc3nc(-c4ccc5nc(-c6ccc(C(F)(F)F)cc6)[nH]c5c4)[nH]c3c2)CC1 | -72.4% (active) | -80.9% (active) | -82.8% (active) | -71.3% (active) | -99.5% (active) | -77.1% (active) | -32.6% (active) | -61% (active) | -46.8% (active) |  |
| Cc1c(-c2csc(-n3nc(C(F)(F)F)cc3C(F)(F)F)n2)no[n+]1[O-] | 69.6% | 95.7% | 85.8% | 118% | 107% | 87.6% | 95.7% | 87.3% | 91.1% |  |
| NC(CCc1nc2ccccc2c(=O)[nH]1)C(=O)O (centres undefined) | 99.7% | 96.6% | 86.7% | 102% | 113% | 87.5% | 103% | 103% | 96.8% |  |
| COC(=O)c1c2c(c(C)[n+]([O-])c1C)C(=O)C=C(NCc1ccc(F)c(F)c1)C2=O | -82.1% (active) | -93.7% (active) | -71.5% (active) | 3.98% (active) | -78.2% (active) | -10.6% (active) | 5.3% (active) | -26.5% (active) | 10.5% |  |
| CCN1C(=O)N(CC)C2C1NN=c1s/c(=C3\C(=O)N(CC(C)(C)C)c4ccccc43)c(=O)n12 (centres undefined) | 49.6% | 32.6% | 38.9% | 84.3% | 40.7% | 38.5% | 10.2% | 16.3% | 6.48% (active) |  |
| CCCCN1CCN(c2ccc3nc(-c4ccc5nc(-c6ccc(OC)c(OC)c6)[nH]c5c4)[nH]c3c2)CC1 | 38.8% | 7.75% (active) | 50.7% | 14.9% | 2.47% (active) | 2.32% (active) | 3.3% (active) | -14.3% (active) | -6.6% (active) |  |
| Cc1ccc2c(n1)C(=O)C(Oc1ccc(Br)cc1)=CC2=O | 104% | 93.5% | 84.3% | 103% | 7.34% (active) | 97.5% | 62% | 87.9% | 92.1% |  |
| COc1ccccc1C1=C(Br)C(=O)c2nc(C)ccc2C1=O | 99.5% | 92.4% | 77.2% | 101% | 19.9% | 98.4% | 92% | 117% | 105% |  |
| CCCN1C(=O)N(CCC)C2C1NN=c1s/c(=C3\C(=O)N(C(C)C)c4ccccc43)c(=O)n12 (centres undefined) | 51% | 65.9% | 30.9% | 78.9% | 23.4% | 31.7% | 45.8% | 46.3% | 7.97% (active) |  |
| N#CC(C#N)=Cc1c(-c2ccccc2)[nH]c2ccccc12 | 66% | 44.3% | 38.9% | 67.6% | 65.5% | 38.6% |  | 26.9% | 32.2% | -3.79% (active) |
| COc1ccc2[nH]c(O)c(N=NC(=O)c3oc4ccccc4c3C)c2c1 | 37.3% | 34.9% | -55.3% (active) | -64% (active) | -50.9% (active) | -51.7% (active) | 57.1% | 50.9% | 43.5% |  |
| CCN1CCN(C(=S)SCC(=O)Nc2nc3ccc(C)cc3s2)CC1 | 122% | 99.1% | 60.6% | 111% | 103% | 87.2% |  | 111% | 103% | 126% |
| C=CCN1C(=O)/C(=c2\sc3n(c2=O)NC2C(N=3)N(CC)C(=O)N2CC)c2ccccc21 (centres undefined) | 49.2% | 56.7% | 56% | 101% | 52.9% | 42.3% | 24.4% | 36.4% | 21.1% |  |
| COc1cc(CNC(=O)Cc2ccccc2)ccc1OCc1cn(-c2ccc(F)cc2)nn1 | 94.2% | 93.1% | 80.7% | 112% | 94.9% | 91.2% | 100% | 114% | 106% |  |

— PubChem BioAssay (NCI)
